Measurements as given in the supplement of paper PMC10849652.
About 7,900 targets were measured; listed, in parts, are those with a hit and a random draw of the rest. About 0.6% of all pairs of compound and target were hits. A number with no mark means an inactive call.

The targets below were run with COc1cc(Nc2ncc3c(n2)-c2ccc(Cl)cc2C(c2c(F)cccc2OC)=NC3)ccc1C(=O)O [alisertib] (assay: log2 fold change, soluble protein after heating vs DMSO (PISA); higher = thermal stabilisation; K562 cells, 10 uM, 30 min; active = over 0.2 and 3.5 SD of the protein, either way, in both replicates (recomputed)).
Method in brief: (§1)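 K562 cells at 2×10^6 cells/mL were given 10 μM compound for 30 min. Aliquots then went through 3 min of heating across 48°C-58°C, were pooled, and were extracted in PBS with 0.5% NP-40 at 4°C, and the supernatant after 21,000xg for 90 min was quantified by TMTpro 16plex LC-MS/MS with channel sums equalised. Thermal stability relative to control samples, from duplicates, is given as log2 fold change.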

Chain of UniProt P48509 (P48509 whole entry, looked up): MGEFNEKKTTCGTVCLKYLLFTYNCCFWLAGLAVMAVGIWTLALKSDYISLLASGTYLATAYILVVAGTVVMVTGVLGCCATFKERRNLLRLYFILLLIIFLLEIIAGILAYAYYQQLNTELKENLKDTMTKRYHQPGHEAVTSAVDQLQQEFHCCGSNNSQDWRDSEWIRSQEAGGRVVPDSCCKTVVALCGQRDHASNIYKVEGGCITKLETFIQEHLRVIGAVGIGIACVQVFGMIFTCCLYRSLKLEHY
Chain of UniProt A5YKK6 (A5YKK6 whole entry, looked up): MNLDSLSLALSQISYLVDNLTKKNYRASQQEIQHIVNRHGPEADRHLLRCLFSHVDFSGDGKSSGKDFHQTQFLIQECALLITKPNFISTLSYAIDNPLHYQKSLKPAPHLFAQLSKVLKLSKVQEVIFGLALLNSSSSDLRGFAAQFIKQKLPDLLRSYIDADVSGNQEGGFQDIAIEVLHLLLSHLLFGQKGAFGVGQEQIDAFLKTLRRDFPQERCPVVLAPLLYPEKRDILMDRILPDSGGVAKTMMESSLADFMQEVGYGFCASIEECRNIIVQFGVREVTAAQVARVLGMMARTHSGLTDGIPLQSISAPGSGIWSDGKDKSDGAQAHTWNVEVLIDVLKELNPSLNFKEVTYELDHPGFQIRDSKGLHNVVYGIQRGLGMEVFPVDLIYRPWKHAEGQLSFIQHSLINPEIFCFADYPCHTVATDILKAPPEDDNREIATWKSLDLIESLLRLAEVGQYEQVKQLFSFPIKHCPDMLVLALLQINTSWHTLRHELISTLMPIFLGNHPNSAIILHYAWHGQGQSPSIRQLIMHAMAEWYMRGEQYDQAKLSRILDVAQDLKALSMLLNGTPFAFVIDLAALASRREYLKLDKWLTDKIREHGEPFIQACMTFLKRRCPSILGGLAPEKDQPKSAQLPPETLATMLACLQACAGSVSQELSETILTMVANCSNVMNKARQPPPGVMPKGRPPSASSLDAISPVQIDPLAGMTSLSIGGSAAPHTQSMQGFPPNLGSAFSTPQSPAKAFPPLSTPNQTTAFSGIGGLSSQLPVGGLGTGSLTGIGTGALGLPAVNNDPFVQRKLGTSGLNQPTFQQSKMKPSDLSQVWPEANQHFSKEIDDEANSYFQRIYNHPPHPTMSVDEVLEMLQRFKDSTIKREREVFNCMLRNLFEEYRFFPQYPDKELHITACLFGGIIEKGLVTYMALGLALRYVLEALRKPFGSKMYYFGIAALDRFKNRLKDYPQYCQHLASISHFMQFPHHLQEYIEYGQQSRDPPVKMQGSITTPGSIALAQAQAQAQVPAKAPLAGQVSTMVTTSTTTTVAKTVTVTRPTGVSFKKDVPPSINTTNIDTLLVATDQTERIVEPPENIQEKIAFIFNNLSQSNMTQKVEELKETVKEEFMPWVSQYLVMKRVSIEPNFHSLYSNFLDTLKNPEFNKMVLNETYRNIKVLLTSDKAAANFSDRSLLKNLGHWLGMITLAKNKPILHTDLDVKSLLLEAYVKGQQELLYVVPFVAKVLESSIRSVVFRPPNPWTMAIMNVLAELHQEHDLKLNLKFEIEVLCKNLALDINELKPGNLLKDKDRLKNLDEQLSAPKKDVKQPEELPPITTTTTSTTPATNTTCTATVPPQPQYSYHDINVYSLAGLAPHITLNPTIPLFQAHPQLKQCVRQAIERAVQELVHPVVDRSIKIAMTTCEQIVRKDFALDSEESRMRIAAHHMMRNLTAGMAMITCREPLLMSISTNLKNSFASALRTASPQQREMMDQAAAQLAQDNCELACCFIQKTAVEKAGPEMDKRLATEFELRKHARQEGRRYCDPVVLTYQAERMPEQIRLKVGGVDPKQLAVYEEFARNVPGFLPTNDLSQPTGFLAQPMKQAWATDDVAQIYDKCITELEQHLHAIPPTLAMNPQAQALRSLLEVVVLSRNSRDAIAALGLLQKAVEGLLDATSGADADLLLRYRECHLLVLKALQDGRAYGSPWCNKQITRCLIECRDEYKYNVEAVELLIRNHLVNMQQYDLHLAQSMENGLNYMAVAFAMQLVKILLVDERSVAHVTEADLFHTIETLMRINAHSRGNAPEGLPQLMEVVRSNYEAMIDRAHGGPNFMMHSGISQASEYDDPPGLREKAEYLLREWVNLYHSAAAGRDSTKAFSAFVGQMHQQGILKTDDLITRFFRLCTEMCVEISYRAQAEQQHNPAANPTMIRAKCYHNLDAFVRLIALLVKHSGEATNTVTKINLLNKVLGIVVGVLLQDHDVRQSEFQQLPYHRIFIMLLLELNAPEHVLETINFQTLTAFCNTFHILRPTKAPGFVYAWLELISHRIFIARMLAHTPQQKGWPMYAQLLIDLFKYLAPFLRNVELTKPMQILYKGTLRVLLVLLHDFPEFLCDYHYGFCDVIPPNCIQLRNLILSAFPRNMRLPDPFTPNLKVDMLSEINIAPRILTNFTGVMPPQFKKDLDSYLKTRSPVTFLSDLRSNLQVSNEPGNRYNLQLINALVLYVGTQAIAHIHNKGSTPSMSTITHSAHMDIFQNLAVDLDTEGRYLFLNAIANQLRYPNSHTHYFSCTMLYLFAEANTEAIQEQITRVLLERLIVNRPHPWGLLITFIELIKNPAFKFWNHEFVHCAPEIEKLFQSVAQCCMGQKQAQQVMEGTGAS
Chain of UniProt P61024 (P61024 whole entry, looked up): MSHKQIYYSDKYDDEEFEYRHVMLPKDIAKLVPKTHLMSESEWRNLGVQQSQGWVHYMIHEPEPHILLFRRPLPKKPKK
Chain of UniProt Q9NYV4 (Q9NYV4 whole entry, looked up): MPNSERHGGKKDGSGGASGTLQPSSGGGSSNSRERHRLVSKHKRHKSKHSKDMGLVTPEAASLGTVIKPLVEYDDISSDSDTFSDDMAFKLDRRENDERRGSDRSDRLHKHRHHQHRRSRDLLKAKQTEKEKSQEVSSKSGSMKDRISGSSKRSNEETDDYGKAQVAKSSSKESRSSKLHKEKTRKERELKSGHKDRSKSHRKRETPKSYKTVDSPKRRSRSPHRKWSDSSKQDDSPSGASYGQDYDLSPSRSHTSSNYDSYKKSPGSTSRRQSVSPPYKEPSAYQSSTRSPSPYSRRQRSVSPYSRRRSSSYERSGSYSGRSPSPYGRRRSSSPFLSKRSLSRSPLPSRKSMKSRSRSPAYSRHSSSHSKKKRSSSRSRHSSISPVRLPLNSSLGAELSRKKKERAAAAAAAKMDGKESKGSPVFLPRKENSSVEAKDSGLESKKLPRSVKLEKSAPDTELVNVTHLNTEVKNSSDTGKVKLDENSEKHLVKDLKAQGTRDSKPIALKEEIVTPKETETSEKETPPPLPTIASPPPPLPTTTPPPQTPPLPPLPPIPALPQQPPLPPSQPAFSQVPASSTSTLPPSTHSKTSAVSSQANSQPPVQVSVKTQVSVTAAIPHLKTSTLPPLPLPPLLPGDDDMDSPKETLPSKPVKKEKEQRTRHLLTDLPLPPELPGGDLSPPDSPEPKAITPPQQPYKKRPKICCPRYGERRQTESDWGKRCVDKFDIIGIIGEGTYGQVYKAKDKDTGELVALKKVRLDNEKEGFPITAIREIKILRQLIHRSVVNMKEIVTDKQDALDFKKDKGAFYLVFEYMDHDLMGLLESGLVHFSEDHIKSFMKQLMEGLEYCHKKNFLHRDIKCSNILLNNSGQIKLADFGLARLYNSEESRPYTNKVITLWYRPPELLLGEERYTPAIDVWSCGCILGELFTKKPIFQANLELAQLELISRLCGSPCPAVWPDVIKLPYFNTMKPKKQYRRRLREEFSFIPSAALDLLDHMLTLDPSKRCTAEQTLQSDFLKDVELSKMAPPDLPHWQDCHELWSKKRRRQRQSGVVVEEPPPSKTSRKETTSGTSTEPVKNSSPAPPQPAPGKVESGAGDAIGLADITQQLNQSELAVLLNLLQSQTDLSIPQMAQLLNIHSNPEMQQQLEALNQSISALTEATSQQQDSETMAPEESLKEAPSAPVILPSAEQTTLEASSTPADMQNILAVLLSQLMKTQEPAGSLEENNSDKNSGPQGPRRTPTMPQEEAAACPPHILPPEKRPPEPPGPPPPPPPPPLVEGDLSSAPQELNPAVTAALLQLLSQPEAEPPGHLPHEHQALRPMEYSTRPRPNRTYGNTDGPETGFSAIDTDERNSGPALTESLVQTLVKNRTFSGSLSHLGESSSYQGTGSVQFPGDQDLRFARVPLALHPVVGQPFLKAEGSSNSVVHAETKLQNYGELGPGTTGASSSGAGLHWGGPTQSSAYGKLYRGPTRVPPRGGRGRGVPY
Chain of UniProt P10606 (P10606 whole entry, looked up): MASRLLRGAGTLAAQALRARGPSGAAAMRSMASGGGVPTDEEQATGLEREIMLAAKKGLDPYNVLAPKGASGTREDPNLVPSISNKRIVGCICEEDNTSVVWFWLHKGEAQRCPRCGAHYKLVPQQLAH
Chain of UniProt Q5T6V5 (Q5T6V5 whole entry, looked up): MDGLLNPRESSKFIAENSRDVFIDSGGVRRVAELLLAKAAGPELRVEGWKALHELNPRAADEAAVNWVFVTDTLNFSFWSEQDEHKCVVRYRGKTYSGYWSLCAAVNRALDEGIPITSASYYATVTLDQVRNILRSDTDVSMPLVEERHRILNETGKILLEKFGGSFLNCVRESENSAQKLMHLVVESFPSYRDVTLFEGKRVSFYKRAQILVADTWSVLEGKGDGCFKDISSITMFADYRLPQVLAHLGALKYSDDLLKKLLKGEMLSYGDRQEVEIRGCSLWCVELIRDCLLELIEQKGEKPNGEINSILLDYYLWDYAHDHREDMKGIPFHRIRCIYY
Chain of UniProt P08174 (P08174 whole entry, looked up): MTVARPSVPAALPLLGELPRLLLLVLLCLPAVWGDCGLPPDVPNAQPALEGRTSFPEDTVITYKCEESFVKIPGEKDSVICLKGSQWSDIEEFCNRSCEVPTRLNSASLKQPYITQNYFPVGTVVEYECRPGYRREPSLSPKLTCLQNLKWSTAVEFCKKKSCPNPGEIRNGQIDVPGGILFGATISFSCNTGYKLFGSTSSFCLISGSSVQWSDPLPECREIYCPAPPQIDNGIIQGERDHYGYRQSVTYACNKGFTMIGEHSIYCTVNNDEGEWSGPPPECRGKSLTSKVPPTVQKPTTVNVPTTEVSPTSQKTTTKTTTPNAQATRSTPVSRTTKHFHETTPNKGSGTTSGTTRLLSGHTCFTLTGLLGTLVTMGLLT

Question: How did the log2 fold change turn out when CSNK1D (UniProt P48730) was run?
Answer: The log2 fold change was -0.016.

Question: How did the log2 fold change turn out when C9orf72 (UniProt Q96LT7) was run?
Answer: Its log2 fold change is 0.062.

Question: For CKS1B (UniProt P61024), which log2 fold change is on record?
Answer: Its log2 fold change is -0.012.

Question: How did the log2 fold change turn out when CDC123 (UniProt O75794) was run?
Answer: Its log2 fold change is -0.048.

Question: How did the log2 fold change turn out when CASP2 (UniProt P42575) was run?
Answer: Its log2 fold change is -0.019.

Question: With C4orf33 (UniProt Q8N1A6) as the target, how does the log2 fold change read?
Answer: The log2 fold change was -0.17.

Question: CCNK isoform 4 (UniProt O75909) was tested. Which log2 fold change did it give?
Answer: The log2 fold change was -0.013.

Question: Which log2 fold change does the source give for CDK12 (UniProt Q9NYV4) here?
Answer: The log2 fold change was 0.062.

Question: For COX5B (UniProt P10606), which log2 fold change is on record?
Answer: Its log2 fold change is -0.103.

Question: With CELF2 isoform 3 (UniProt O95319) as the target, how does the log2 fold change read?
Answer: The log2 fold change was -0.122.

Question: How did the log2 fold change turn out when CDK5 (UniProt Q00535) was run?
Answer: The log2 fold change was -0.046.

Question: Which log2 fold change does the source give for CDK6 (UniProt Q00534) here?
Answer: Its log2 fold change is -0.051.

Question: How did the log2 fold change turn out when CMTM3 (UniProt Q96MX0) was run?
Answer: The log2 fold change was -0.069.

Question: How did the log2 fold change turn out when COQ9 (UniProt O75208) was run?
Answer: Its log2 fold change is -0.038.

Question: For CHEK1 (UniProt O14757), which log2 fold change is on record?
Answer: The log2 fold change was -0.041.

Question: CBS (UniProt P35520) was tested. Which log2 fold change did it give?
Answer: The log2 fold change was -0.073.

Question: Which log2 fold change does the source give for CPT1A (UniProt P50416) here?
Answer: Its log2 fold change is 0.235.

Question: With CDK5RAP1 (UniProt Q96SZ6) as the target, how does the log2 fold change read?
Answer: The log2 fold change was -0.057.

Question: CES2 isoform 4 (UniProt O00748) was tested. Which log2 fold change did it give?
Answer: The log2 fold change was 0.023.

Question: With COX6B1 (UniProt P14854) as the target, how does the log2 fold change read?
Answer: The log2 fold change was 0.007.

Question: For CTBS (UniProt Q01459), which log2 fold change is on record?
Answer: Its log2 fold change is -0.032.

Question: How did the log2 fold change turn out when CNOT1 (UniProt A5YKK6) was run?
Answer: Its log2 fold change is -0.022.

Question: For CETN2 (UniProt P41208), which log2 fold change is on record?
Answer: Its log2 fold change is -0.112.

Question: For COMMD2 (UniProt Q86X83), which log2 fold change is on record?
Answer: Its log2 fold change is -0.126.

Question: With CCZ1 (UniProt P86791) as the target, how does the log2 fold change read?
Answer: Its log2 fold change is -0.072.

Question: CA1 (UniProt P00915) was tested. Which log2 fold change did it give?
Answer: The log2 fold change was -0.032.

Question: Which log2 fold change does the source give for CDK13 (UniProt Q14004) here?
Answer: The log2 fold change was -0.141.

Question: How did the log2 fold change turn out when CPD (UniProt O75976) was run?
Answer: Its log2 fold change is -0.038.

Question: For CDKN2AIP (UniProt Q9NXV6), which log2 fold change is on record?
Answer: Its log2 fold change is -0.091.

Question: For CD151 (UniProt P48509), which log2 fold change is on record?
Answer: The log2 fold change was 0.075.

Question: CDK5RAP3 isoform 4 (UniProt Q96JB5) was tested. Which log2 fold change did it give?
Answer: The log2 fold change was -0.001.

Question: Which log2 fold change does the source give for CD53 (UniProt P19397) here?
Answer: Its log2 fold change is -0.04.

Question: For CD55 isoform 7 (UniProt P08174), which log2 fold change is on record?
Answer: Its log2 fold change is -0.144.

Question: How did the log2 fold change turn out when C9orf64 (UniProt Q5T6V5) was run?
Answer: The log2 fold change was 0.078.

Question: CNOT2 (UniProt Q9NZN8) was tested. Which log2 fold change did it give?
Answer: The log2 fold change was -0.01.

Question: With CCDC59 (UniProt Q9P031) as the target, how does the log2 fold change read?
Answer: Its log2 fold change is -0.124.

The targets below were run with COc1cc2nc(-c3cc(F)ccc3O)nc(N[C@@H]3CNC[C@H]3C(C)(C)O)c2cc1OC in the same assay as above.
Method in brief: as §1

Question: CSNK1D (UniProt P48730) was tested. Which log2 fold change did it give?
Answer: Its log2 fold change is -0.049.

Question: How did the log2 fold change turn out when C9orf72 (UniProt Q96LT7) was run?
Answer: The log2 fold change was -0.013.

Question: How did the log2 fold change turn out when CKS1B (UniProt P61024) was run?
Answer: The log2 fold change was -0.048.

Question: How did the log2 fold change turn out when CDC123 (UniProt O75794) was run?
Answer: The log2 fold change was 0.024.

Question: CASP2 (UniProt P42575) was tested. Which log2 fold change did it give?
Answer: Its log2 fold change is -0.245.

Question: For C4orf33 (UniProt Q8N1A6), which log2 fold change is on record?
Answer: Its log2 fold change is -0.026.

Question: Which log2 fold change does the source give for CCNK isoform 4 (UniProt O75909) here?
Answer: The log2 fold change was -0.021.

Question: CDK12 (UniProt Q9NYV4) was tested. Which log2 fold change did it give?
Answer: The log2 fold change was -0.226.

Question: How did the log2 fold change turn out when COX5B (UniProt P10606) was run?
Answer: The log2 fold change was 0.004.

Question: With CELF2 isoform 3 (UniProt O95319) as the target, how does the log2 fold change read?
Answer: The log2 fold change was 0.1.

Question: With CDK5 (UniProt Q00535) as the target, how does the log2 fold change read?
Answer: Its log2 fold change is 0.054.

Question: CDK6 (UniProt Q00534) was tested. Which log2 fold change did it give?
Answer: The log2 fold change was 0.036.

Question: CMTM3 (UniProt Q96MX0) was tested. Which log2 fold change did it give?
Answer: The log2 fold change was -0.018.

Question: How did the log2 fold change turn out when COQ9 (UniProt O75208) was run?
Answer: Its log2 fold change is -0.013.

Question: CHEK1 (UniProt O14757) was tested. Which log2 fold change did it give?
Answer: Its log2 fold change is -0.805 (active).

Question: How did the log2 fold change turn out when CBS (UniProt P35520) was run?
Answer: Its log2 fold change is 0.024.

Question: Which log2 fold change does the source give for CPT1A (UniProt P50416) here?
Answer: The log2 fold change was 0.308.

Question: CDK5RAP1 (UniProt Q96SZ6) was tested. Which log2 fold change did it give?
Answer: Its log2 fold change is 0.131.

Question: CES2 isoform 4 (UniProt O00748) was tested. Which log2 fold change did it give?
Answer: The log2 fold change was -0.044.

Question: For COX6B1 (UniProt P14854), which log2 fold change is on record?
Answer: The log2 fold change was 0.045.

Question: For CTBS (UniProt Q01459), which log2 fold change is on record?
Answer: Its log2 fold change is 0.026.

Question: How did the log2 fold change turn out when CNOT1 (UniProt A5YKK6) was run?
Answer: The log2 fold change was 0.053.

Question: CETN2 (UniProt P41208) was tested. Which log2 fold change did it give?
Answer: The log2 fold change was 0.141.

Question: COMMD2 (UniProt Q86X83) was tested. Which log2 fold change did it give?
Answer: Its log2 fold change is 0.076.

Question: For CCZ1 (UniProt P86791), which log2 fold change is on record?
Answer: The log2 fold change was -0.036.

Question: With CA1 (UniProt P00915) as the target, how does the log2 fold change read?
Answer: The log2 fold change was -0.026.

Question: Which log2 fold change does the source give for CDK13 (UniProt Q14004) here?
Answer: The log2 fold change was -0.197.

Question: How did the log2 fold change turn out when CPD (UniProt O75976) was run?
Answer: Its log2 fold change is 0.046.

Question: How did the log2 fold change turn out when CDKN2AIP (UniProt Q9NXV6) was run?
Answer: The log2 fold change was -0.007.

Question: Which log2 fold change does the source give for CD151 (UniProt P48509) here?
Answer: Its log2 fold change is 0.111.

Question: How did the log2 fold change turn out when CDK5RAP3 isoform 4 (UniProt Q96JB5) was run?
Answer: The log2 fold change was 0.075.

Question: With CD53 (UniProt P19397) as the target, how does the log2 fold change read?
Answer: Its log2 fold change is 0.154.

Question: Which log2 fold change does the source give for CD55 isoform 7 (UniProt P08174) here?
Answer: Its log2 fold change is 0.012.

Question: C9orf64 (UniProt Q5T6V5) was tested. Which log2 fold change did it give?
Answer: The log2 fold change was -0.079.

Question: With CNOT2 (UniProt Q9NZN8) as the target, how does the log2 fold change read?
Answer: Its log2 fold change is 0.021.

Question: CCDC59 (UniProt Q9P031) was tested. Which log2 fold change did it give?
Answer: The log2 fold change was -0.013.
